In all, about 33,000 sequences were measured (“E-score (-0.5 to 0.5)”: median about -0.021, highest 2% from about 0.32 on). Shown is part of a subset that was picked to be rich in the highest values.
target: T1, Zap1 (UniProt P47043); experiment: PBM E-score (8-mer binding enrichment) (E-score (-0.5 to 0.5)); higher = stronger / more preferred TF binding; settings: protein concentration: 200 nM; construct: GST-full length
T1 sequence: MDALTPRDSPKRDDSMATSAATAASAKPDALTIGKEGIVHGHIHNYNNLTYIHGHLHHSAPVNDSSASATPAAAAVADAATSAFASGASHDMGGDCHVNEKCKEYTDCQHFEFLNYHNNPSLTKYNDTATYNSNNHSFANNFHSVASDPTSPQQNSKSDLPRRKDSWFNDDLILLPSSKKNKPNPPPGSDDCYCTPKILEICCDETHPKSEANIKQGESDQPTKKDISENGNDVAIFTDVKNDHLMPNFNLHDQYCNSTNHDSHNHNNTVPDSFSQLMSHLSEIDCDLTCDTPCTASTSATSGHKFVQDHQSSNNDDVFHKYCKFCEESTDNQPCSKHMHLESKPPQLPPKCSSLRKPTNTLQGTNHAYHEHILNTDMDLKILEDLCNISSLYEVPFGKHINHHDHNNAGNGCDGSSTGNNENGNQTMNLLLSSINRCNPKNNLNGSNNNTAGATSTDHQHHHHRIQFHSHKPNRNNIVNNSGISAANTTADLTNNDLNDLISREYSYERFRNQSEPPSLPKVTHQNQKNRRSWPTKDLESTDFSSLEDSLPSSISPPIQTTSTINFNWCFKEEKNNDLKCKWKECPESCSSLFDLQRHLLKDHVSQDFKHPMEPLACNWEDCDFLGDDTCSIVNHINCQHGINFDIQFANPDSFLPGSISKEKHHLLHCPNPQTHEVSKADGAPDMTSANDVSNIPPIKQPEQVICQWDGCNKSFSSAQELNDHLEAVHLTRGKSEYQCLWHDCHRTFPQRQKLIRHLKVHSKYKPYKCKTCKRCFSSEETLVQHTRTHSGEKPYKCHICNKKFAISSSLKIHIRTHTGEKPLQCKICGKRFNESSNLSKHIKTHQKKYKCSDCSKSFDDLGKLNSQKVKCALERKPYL
Experimental: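 Universal 'all 10-mer' protein binding microarrays (Agilent AMADID 015681) probed with GST-tagged S. cerevisiae TFs (full-length or DBD) made by in vitro transcription/translation (PURExpress), about 100-200 nM. Bound TF was detected with fluorescent anti-GST. Each ungapped 8-mer (which stands for itself and its reverse complement) is scored by the PBM enrichment score (E-score), a modified Wilcoxon-Mann-Whitney statistic from -0.5 to +0.5, computed with the Universal PBM Analysis Suite. Scale: above 0.35 generally sequence-specific binding.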

Sequence	PBM E-score
AACAACAA	0.181
GGAACACC	0.105
AACCTTTA	0.398
ATGTCACG	-0.195
CCTTAAGA	0.155
AATTAACT	0.0482
CTGTAACA	0.00661
AAGGGGTG	0.167
AGACCGGG	0.0501
TCCAAGAA	-0.0864
CGATGGCG	-0.284
CAGGTCAC	0.195
AACAGTCT	-0.14
CACGGCTG	-0.212
CCCACTTA	-0.0455
ACATACCA	-0.0785
AATACCCT	0.379
CATAGTGC	-0.16
CTGTTATC	0.0763
CTCTCACC	0.0392
CAGTACTG	-0.118
AAACCTAT	0.164
GGCATAGA	-0.0663
CACCTTTA	0.118
GTCCCTAA	0.109

Sequence	PBM E-score
CAAGATGC	-0.0715
CGTAATCA	0.196
AGTTGTTA	0.161
CCACAGGG	0.1
ACCCTGCA	0.394
CGTGGTAA	0.0908
ACCACTAC	0.182
AGTCTGAT	-0.0553
GCGCCTTA	-0.066
CGGTTGAA	0.221
CCCTCTCA	-0.23
ACAAACCG	0.027
GAACCCGA	0.0725
AACCTCGG	0.302
GGATAACC	0.436
GGATAAAC	0.149
TAACCTTA	0.39
TAGCTCGA	0.0239
CTGGTGAA	-0.0889
AGGGTTAA	0.461
ACTAACCA	0.282
CAAGGTTA	0.466
ATTGGTTC	0.141
CACAACAA	0.0567
CCCCTATA	-0.102

Sequence	PBM E-score
CCCCCTAC	-0.32
GGTTATAC	0.461
ATAGGTTC	0.138
GGTAATAC	0.248
CAGGTCAG	0.0791
CAGATGAA	-0.103
GCGGGGTA	0.293
ATCGATTC	-0.119
TAGTTGCA	0.116
AAGGTAGT	0.373
CGTCATTA	-0.145
AAGGGTCG	0.36
GAAGGGGA	-0.0649
TCCCTACA	-0.0805
AATAGGGA	-0.0102
ATAACCCA	0.472
CGGGTGAC	0.167
AGCTTTAT	-0.0486
CTTGCTAC	0.0655
CAAGCTCA	-0.197
CCGTGACA	-0.136
CTCGTCAC	0.099
AACCTCGT	0.322
AACCTGTG	0.207
CCCACCCG	0.324

Sequence	PBM E-score
ACCCTAAT	0.407
AGGTCACC	0.37
GCGTCGCC	-0.162
AGTACCCA	0.289
AGAACCCG	0.223
TACGAATA	0.197
ACGGATGG	-0.0981
TTATCAAA	0.2
GGTTACAA	0.455
TCCTTGAA	0.158
ACTACCCG	0.261
AGAGCAAT	-0.181
AGTTATAA	0.193
GACTAGAC	-0.101
GGTCATTA	0.321
ACAATGCA	0.0982
GTAGGTGA	0.0614
GACAAAGC	-0.143
AGTACTTC	0.148
ACTATGGC	-0.0314
ACATGCCG	-0.241
CACGGTTA	0.372
TAAGACTA	-0.0191
GACCCTGC	0.283
GCCTTTTA	0.0912

Sequence	PBM E-score
AGGTACCG	0.43
GGGGGTAC	0.186
AGGGTAGA	0.135
GTAACCGA	0.346
CAGTACCC	0.313
CCTTTCTA	0.121
CGTACTCA	-0.0651
ATCCCTCA	-0.0235
GACAGCGA	-0.275
GAGTAACA	0.135
GACTCGGA	-0.237
AACCGCGG	0.374
CGCCAGCG	-0.255
AAGTAACT	-0.0363
GGATACCC	0.393
AACAGGCG	-0.32
GACCTAGC	-0.0032
AACCAAAA	0.364
CGTTATAA	0.247
AGTCACGA	0.0207
ACCTTAAA	0.247
AAGGTAGC	0.307
AGGGTGGA	0.163
GGCAACCC	0.358
AAGACCCG	0.0601

Sequence	PBM E-score
ACACTCAA	0.139
GTCTTCTA	-0.0319
AACTAATA	0.314
ACCAGCAA	0.26
AGGCTAAC	-0.0255
AGCAATGG	-0.133
ACAGCGAC	-0.152
GCGGGCGA	-0.105
TATAACCA	0.45
CCGGGTCA	0.316
CGCTATAG	-0.238
GAACCGCA	0.149
AGGAACAA	0.00761
CTCCAGAC	-0.165
GGTTACCA	0.468
CGCACAAC	0.122
GTCGATGA	-0.149
ATGGTTCC	0.21
CGGGGTCA	0.332
GACCCATA	0.259
CGAGCGCC	-0.202
CCTTAAGC	0.0365
ACCTCTCA	0.344
AGCCGCTC	-0.0957
TAACCGAA	0.319

Sequence	PBM E-score
GAGAATAA	0.0442
CCAGTTAG	0.00998
CACCCCTC	0.239
AAAGTGTG	0.071
CAGCAGAA	-0.0338
GGTACTCA	0.329
GCCATCCA	-0.197
TCAAAAAA	0.202
TATTATGA	0.00643
AACCCCGA	0.266
AAAAGGTC	0.367
ACAACCCC	0.321
ATAAAGAT	0.00332
ACGGGTAG	0.255
GATACTGC	-0.126
CTAATGGC	0.134
AGCAACCG	-0.0288
AAGTACCA	0.211
CAAGGGCC	0.0489
GAGTACCC	0.342
AAAGGGCA	-0.0435
CTTCCCAA	-0.213

From the supplement of paper PMC3334620
